High-throughput results from PubChem BioAssay.
G9a block: G9a (human) methyltransferase inhibition; Q96KQ7; G9a H3K9 monomethylation, AlphaScreen, 2 h; Potency, µM (doses to about 102 µM), without a hit: at the highest dose activity, negative = inhibition, most hits filed as inhibitors; 350,000 compounds, 8.8% hits; also: % is scaled to controls: 0 for no effect and ±100 for the full control effect; nearly all actives have a fitted effect of over 75% in size
Target sequence (Q96KQ7 913-1193 limits assumed): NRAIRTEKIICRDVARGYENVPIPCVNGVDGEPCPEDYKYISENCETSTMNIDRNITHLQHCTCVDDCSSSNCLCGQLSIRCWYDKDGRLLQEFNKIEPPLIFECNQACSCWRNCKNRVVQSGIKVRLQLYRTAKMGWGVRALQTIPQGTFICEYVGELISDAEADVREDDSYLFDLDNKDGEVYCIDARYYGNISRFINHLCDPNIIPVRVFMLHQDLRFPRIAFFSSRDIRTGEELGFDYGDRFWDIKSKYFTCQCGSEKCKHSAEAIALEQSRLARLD
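AlphaScreen read-out: biotin-H3K9 peptide (500 nM) methylation by 20 nM enzyme with 20 uM SAM, 2 h at room temperature after 15 min compound preincubation; anti-monomethyl H3K9 antibody plus donor/acceptor beads, 10 min dark.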
BAZ2B block: BAZ2B (human) inhibition; AlphaScreen BAZ2B-H3K14Ac peptide displacement; Q9UIF8; 360,000 compounds, 4.4% hits; Potency, µM (doses to about 114 µM), for inactives: at the highest dose activity change, negative = inhibition, usual class: inhibitors; also: % is scaled to controls: 0 for no effect and ±100 for the full control effect; nearly all actives have a fitted effect of over 60% in size
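AlphaScreen displacement: compounds (up to 110uM) incubated 30 min at room temperature with a preformed 50 nM BAZ2B/50 nM biotinylated H3K14Ac peptide complex in PBS pH 7.4 with Tween-20. Donor and acceptor beads at 10 ug/mL final added, 20 min light-protected before reading.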
JMJD2A Tudor: inhibitors of human JMJD2A Tudor domain. AlphaScreen JMJD2A-Tudor / H3K4me3 peptide binding. O75164. Potency, µM (titrated, usually from 114 µM), without a hit: at the top dose activity change, negative = inhibition, hits mostly inhibitors. 390,000 compounds, 4.4% hits; also: % is scaled to controls: 0 for no effect and ±100 for the full control effect; nearly all actives have a fitted effect of over 50% in size
TDP1 block: TDP1 (human) enzyme inhibition; Q9NUW8; recombinant TDP1, AlphaScreen DNA substrate cleavage; Potency, µM (top dose mostly 130 µM), for inactives: at the highest dose activity change, negative = inhibition, hits mostly inhibitors; 350,000 compounds, 0.28% hits; AID 485290; also: % is scaled to controls: 0 for no effect and ±100 for the full control effect; nearly all actives have a fitted effect of over 40% in size
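Enzyme-compound mixtures sat 15 min at room temperature, followed by a 5 min reaction with 15 nM final substrate and 10 min with AlphaScreen beads. Recombinant human Tdp1 was used at 1 nM final.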
HP1b chromo inh: inhibitors of HP1-beta chromodomain binding to methylated histone tails; P83916; AlphaScreen HP1-beta / biotin-H3K9me3 peptide binding; Potency, µM (titrated, usually from 114 µM), for inactives: top-dose activity change, negative = inhibition, usual class: inhibitors; 390,000 compounds, 0.56% hits; AID 540317; also: nearly all actives have a fitted effect of over 70% in size
Target sequence (P83916 whole entry, looked up): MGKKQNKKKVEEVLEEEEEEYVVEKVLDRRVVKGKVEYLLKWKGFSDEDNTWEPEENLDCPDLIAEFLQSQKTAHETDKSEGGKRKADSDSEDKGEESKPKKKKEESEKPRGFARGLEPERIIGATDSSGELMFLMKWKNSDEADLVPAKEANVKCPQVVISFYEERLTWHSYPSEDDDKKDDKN
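HP1-beta protein (50 nM final) preincubated 30 min at room temperature with biotinylated H3(1-18)K9me3 peptide (50 nM) in PBS pH 7.4, 0.01% Tween-20, then compound added for 30 min. AlphaScreen streptavidin donor/nickel chelate acceptor beads (10 ug/mL final), 30 min dark, luminescence read.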
Sfp inh: Sfp phosphopantetheinyl transferase inhibition | AID 1490 | Q9F4F7 | 310,000 compounds, 3.5% hits | Potency, µM, inactives show largest response in the series, negative = inhibition, hits mostly inhibitors | Biochemical Sfp PPTase activity, qHTS;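 also: the enzyme is Sfp with the accession as filed and its product quenches rhodamine fluorescence; 0% = enzyme reaction without inhibitor and -100% = no enzyme wells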
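Reaction rates are the 30-min fluorescence difference (ex 525, em 598 nm) in wells containing 15 nM Sfp, 5 uM rhodamine-CoA and 12.5 uM BHQ-2-YbbR at pH 7.6 with 10 mM MgCl2.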
Starred values were filed as active, the others as inactive; ? = inconclusive; . = not tested or not shown; [ ] = dose if it differs, or a comment. Sampled rows, rich in hits. Any-hit rate of the full collection: about 12%. Calls follow the shape of the dose curve; as a rule, active = well fitted curve in the direction sought with a large enough effect; inconclusive = small, poorly fitted or top-dose-only effect, or another doubt; inactive = no such curve, though single readings can be large; an effect the other way counts as inactive or inconclusive. Potency is read from the fitted curve at half-maximal effect.

SMILES	G9a block	BAZ2B block	JMJD2A Tudor	TDP1 block	HP1b chromo inh	Sfp inh
COC(=O)C/C=C\[C@H](C)[C@@H](OCc1ccccc1Br)C(C)C	.	.	.	7.9%[21 µM]	.	-7.4%
O=C(Nc1cccc2cccnc12)c1cccc([N+](=O)[O-])c1	79.4µM*	-32.4%	-11.5%	6.7%	25.0%	-1.9%
Cc1ccccc1S(=O)Cc1ccc(C(=O)N2CCN(c3cccc(C)c3C)CC2)o1 (centres undefined)	?	?	-35.2%	5.1%	-8.4%	.
C=CCOC(=O)C1(C(NC(=O)OC)c2ccccc2)C(=O)Cc2ccccc21 (centres undefined)	.	.	.	-3.1%	.	-8.9%
CCCN(CC(=O)Nc1ccc(F)c(F)c1F)C(=O)C1=COCCO1	56.2µM*	-10.0%	2.6%	-1.0%	38.4%	.
Cc1ccc(SCC(=O)Nc2ccc(F)cc2[N+](=O)[O-])cc1C	?	12.6µM*	?	7.9%	50.1µM*	-6.6%
CCCOc1ccc(C2C(C(=O)c3ccc(C)o3)=C(O)C(=O)N2Cc2ccco2)cc1OCC (centres undefined)	.	?	?	6.3%[56.1 µM]	12.7%	-10.3%
Cc1ccc2[nH]c3ccccc3c(=O)c2c1	1.9%	1.5%	5.6%	.	42.9%	3.3%
Cc1cc(Cl)c(OCCOCCN2CCN(C)CC2)c(Br)c1	?	50.1µM*	7.94µM*	.	?	?
C#CCOCCOCCOCCNc1nc(N2CCN(C(=O)[C@H](CCC(=O)O)n3cc(C(N)Cc4ccc(O)cc4)nn3)CC2)nc(N2CCN(C(=O)[C@H](CCC(=O)O)n3cc(C(N)CC(C)C)nn3)CC2)n1 (some centres undefined)	?	50.1µM*	31.6µM*	5.1%	-1.1%	-18.5%
CCOC(=O)NC1C=CS(=O)(=O)C1 (centres undefined)	50.1µM*	-3.1%	-9.1%	3.9%	21.2%	11.1%
O=c1cc[nH]c2c1ccc1cccnc12	?	56.2µM*	-28.3%	0.4%	55.6%	.
COc1ccccc1NC(=O)CN1CCN(CC(=O)Nc2ccc(F)cc2F)CC1	24.6%	3.6%	-7.6%	.	54.8%	3.5%
CCOCCCNCc1ccc(OC)cc1	-21.1%[12.7 µM]	?	3.98µM*	-7.8%	-29.6%	-3.7%
CCCCc1ccc(NC(=S)Nc2ccc(Nc3ccc(OC)cc3)cc2)cc1	12.6µM*	14.1µM*	28.2µM*	-0.6%	?	?
C=CCn1c(CSc2nc3ccccc3s2)nnc1SCC(=O)OCC	?	-0.8%	-19.1%	2.6%	17.9%	6.0%
CCCc1cc(=O)[nH]c2nnc(SCC(=O)NC3CCCCC3)n12	14.3%[0.501 µM]	12.6%	-2.1%	.	29.3%	.
N#CC1=C(N)Nc2ncnn2C1c1ccc(F)cc1 (centres undefined)	39.8µM*	13.9%	-3.5%	1.9%	39.6%	5.0%
Cc1ccc(CCNC(=O)C2CCN(S(=O)(=O)c3ccc4c(c3)oc(=O)n4C)CC2)cc1	-1.1%	-10.6%	-13.2%	0.4%	30.6%	12.3%
Cc1cccc(CNC(=O)Cc2csc3ccccc23)c1	9.1%[59 µM]	11.5%	-5.0%	-2.5%	45.0%	.
CCN(CC)S(=O)(=O)c1cc(NC(=O)C(C)N2CCc3ccccc32)ccc1C (centres undefined)	25.1µM*	.	?	5.3%	-13.3%	8.5%
Cc1nn(S(=O)(=O)c2ccc(Cl)cc2)c(C)c1S(=O)(=O)N1CCOCC1	?	-7.8%	?	0.3%	7.1%	11.1%
COc1ccc2c(c1)Cc1sc(NC(=O)c3cccnc3)nc1-2	44.7µM*	-29.5%	-9.8%[11.4 µM]	2.5%	34.3%	-85.4%
Cc1cc(C)c2c(=O)cc(C(=O)Nc3nc4ccc(F)cc4s3)oc2c1	9.2%[59 µM]	-4.2%	-3.8%	-7.4%	41.3%	.
Nc1ccc(N(CCO)CCO)cc1	11.2µM*	50.1µM*	8.91µM*	.	?	12.6µM*
SMILES	G9a block	BAZ2B block	JMJD2A Tudor	TDP1 block	HP1b chromo inh	Sfp inh
Cc1cccc(Nc2nc(CC(=O)O)cs2)c1	?	?	-34.5%	10.3%	-17.4%	?
O=C1C=C(Nc2ccccc2C(=O)O)c2ccccc2C1=O	.	35.5µM*	22.4µM*	1.9%	15.8µM*	-8.2%
OC(CN1CCNCC1)Cn1ccc2ccccc21 (centres undefined)	4.3%	?	.	.	.	2.9%
Cc1ccc(/C=N/N2CCN(Cc3cccc4ccccc34)CC2)s1	20.0%[0.501 µM]	-6.2%	-31.4%	-2.1%	-20.2%	8.1%
c1csc(CNCCCN2CCOCC2)c1	?	-7.8%	-9.7%	2.0%	23.8%	17.0%
O=[N+]([O-])c1ccc(N/N=C/C=C/c2ccco2)cc1	.	.	-21.1%	.	1.7%	.
COc1cccc(/C=N/n2c(-c3cc(C)[nH]n3)n[nH]c2=S)c1	2.51µM*	-33.8%	3.16µM*	8.3%	?	?
COc1ccccc1NS(=O)(=O)c1ccc(-c2cnc(C3CC3)o2)cc1	.	?	-10.5%	1.8%	16.1%	-2.4%
CC(C)c1ccc2[nH]c3c(c2c1)[C@@H]1CCN2C(=O)CCC[C@H](C3)[C@H]12	.	?	-32.1%	.	1.3%	-7.9%
O=C(Nc1cccc2cccnc12)c1ccc(Br)cc1Br	9.7%	2.8%	0.7%	.	77.7%	3.9%
COc1ccc(O)c(/C=N/NC(=S)Nc2cccc(S(=O)(=O)N(C)C)c2)c1	?	7.94µM*	22.4µM*	2.8%	-32.1%	-8.4%
CCCN1C(=O)c2ccccc2NC1c1ccc(OC)c(COc2ccc([N+](=O)[O-])c(C)c2)c1 (centres undefined)	.	.	?	-4.2%	-20.0%[57 µM]	.
COCCNC(=S)N/N=C/c1c2ccccc2cc2ccccc12	79.4µM*	2.0%	15.5%	5.5%[0.0935 µM]	92.9%	3.1%
COc1ccc(/C=C2/C(=O)N(c3c(F)c(F)c(F)c(F)c3F)N=C2C)cc1	26.8%[0.501 µM]	-4.1%	-21.4%	.	-11.4%	-26.8%
